Experimental findings from PubChem BioAssay AID1076 (NMMLSC, 2008) are described below.

The test in a line: cytotoxicity in LNCaP prostate cells – cell-based, cell event count, single point, cytotoxicity control for prostate differentiation activator project, confirmation (AID 1076).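 Note: counts scatter-gated live cells after medium removal discards detached dead cells.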 The following applies: LNCaP cell loss, flow cytometry event count, 4 d, stronger effect = lower value.

Active and inactive are the calls of the source.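 Rule for the calls: active = cell event count below 40, meaning activity score above 60 where score is 100 minus count; inactive = the rest.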

Regarding `CCOc1ccc(C2SCC(=O)Nc3c2c(=O)[nH]n3C2CCCCCC2)cc1` (stereo not given), the cell event count (at 100 µM) is 18 (inactive) and the cell event count (event count, at 10 µM) came to 101.
The matching figures for `CCn1c(=O)cc(OCC(=O)N2CCC3(CC2)OCCO3)c2ccccc21`: 210 (inactive) and 411.
The corresponding values for `Cc1ccc(Cn2c(C)c3cnn(CC(=O)N4CCC5(CC4)OCCO5)c(=O)c3c2C)cc1` are 66 (inactive) and 202.
The corresponding values for `O=C(COc1ccc2ccccc2c1)N1CCN(C2CCN(Cc3ccccc3)CC2)CC1` are 35 (inactive) and 324.
With `C[C@H]1CCC/C=C/C2C[C@H](O)CC2[C@H](O)/C=C/C(=O)O1` (stereo not given in full), the cell event count reads like this: (at 100 µM) 23 (active); (event count, at 10 µM) 26.
The matching figures for `Cc1ccc2c(c1)[C@@H]1CN(C)CC[C@@H]1N2C(=O)Nc1cccc(C(F)(F)F)c1`: 13 (inactive) and 122.
For `Cc1nc2ccccc2c(=O)n1-c1ccc(F)cc1`, the cell event count runs as follows: (at 100 µM) 282 (inactive); (event count, at 10 µM) 155.
The corresponding values for `Cc1cc(OCC(=O)O)c2c3c(c(=O)oc2c1)CCCC3` are 175 (inactive) and 157.
The corresponding values for `CCn1c(=O)cc(OCC(=O)N2CCN(Cc3ccc4c(c3)OCO4)CC2)c2ccccc21` are 12 (inactive) and 240.
Regarding `Clc1ccc(COC(Cn2ccnc2)c2ccc(Cl)cc2Cl)cc1` (stereo not given), the cell event count is 11 (inactive) (at 100 µM) and 82 (event count, at 10 µM).
